The values that follow come from the supplement of paper PMC6555819.

The experiment relates to RARg homodimer (NR concentration 270 nM). Put plainly: PBM binding z-score (relative to random genomic background probes); higher = stronger binding; sequences stand for … in GC…GCGATTGACAGCGTAGAATGAAGG
In a few lines: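 Custom Agilent 4×180K protein-binding microarrays carried double-stranded probes, each with a 34-nt variable region. These regions held direct-repeat seeds, single-nucleotide variants, half-site ablations and random human genomic background sequences. Ligand-free nuclear receptor dimers were incubated on the arrays for 1 h, antibodies against each partner (one per run) detected binding, and scanned fluorescence was regression-normalized. Binding z-scores take the random background probes as reference.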
The sequence TTACGAAGGTGAAGGTCGTTGATCCCTCTGTAGA had a PBM binding z-score of 1.26.

TAGTCTAGGTCATTCAGGGGCCAGTATAGAAAGC returned a PBM binding z-score of 4.7.

The sequence GCTTGTAGATCAAGGTTAAGAAAGACTAAGCTAA showed a PBM binding z-score of 0.229.

GCTGCTAGGTCAGGTGGGTCAGCTAACGGGTACG returned a PBM binding z-score of 4.26.

The sequence GATACAGGGTCAAGGCTAGAGTACGCGTATTGAT yielded a PBM binding z-score of 5.01.

In the case of AACGAAAGGTCGAGGTGAGTATAGAGAAAGGGAA, the PBM binding z-score worked out at 4.73.

In turn, AATACAGGGTAATCGTAGGCCAGAGTACGCACAG showed a PBM binding z-score of 0.637.

TCGAGTAGGTTAGTAGGGGCATTCAGCCAACATA returned a PBM binding z-score of -0.0163.

Consider CCTGCTAGGGCATGGTCAGCTAATCTACAGTATG, for which the PBM binding z-score was 1.07.

For the sequence ACAGACAGGTGAGTGAAAGTAACTCAGCTGGACG, the PBM binding z-score worked out at 0.291.

In turn, CCTCGGAGGACAGAAGGTCAGGGCTGTCCGCTTT showed a PBM binding z-score of 3.54.

In turn, CGTCCAAGGTCAATGCTAGTTCAGTGAAAGCATT yielded a PBM binding z-score of 6.17.

For the sequence ATCTCTAGGTAAGCCTCAGTTCAGTGAAGAACGC, the PBM binding z-score was determined as 0.0936.

TCGAGTAGGTTAGTCGGGGCATTCAACCAACATA: the PBM binding z-score stood at 0.0739.

In turn, CGAACTAGGACAAGGACAGTGAATCTCCGCACGC displayed a PBM binding z-score of 0.606.

On to CGTCCAAGGTCAGAGAGGTCAGTGAGTGCCGAGT, for which the PBM binding z-score turned out to be 7.09.

On to ACAGACAGGTGCGTGAAGGTAACTCAGCTGGACG, for which the PBM binding z-score was -0.0259.

As to GCTCGGAGGACCAGGTCAGAGCTTTGTCCGTAGA, the PBM binding z-score is 0.461.

With GTACCAAGGTGAATAGGTCGTTGCTGAGTAGGCG, the PBM binding z-score stood at 1.13.

On to TAGCCTAGGTCAAATCGGGCCAGTATACGCTATA, for which the PBM binding z-score was found to be 4.47.

Sequence ACTATTAGTTGAAACGAGGGCAACCGATAGGTTG displayed a PBM binding z-score of 1.11.

Consider AGAATGAGGTTAAGAGCAGGGAAACAGAATACAT, for which the PBM binding z-score came out at 1.27.

Turning to TTTCAAAGTTCAAAGGTAACGTAAGTATCCACAC, the PBM binding z-score stood at 5.88.

Take CGAACTAGGTCAGTACAGGACAGTGAAGGATGAT: the PBM binding z-score came to 3.79.

AGGCAAAGTTCAGGACGAGGTAACGTAAAGCACG showed a PBM binding z-score of 5.16.

TTACAAAGGTGAAGGTCGTTGATCCCTCTGTAGA came in with a PBM binding z-score of 2.66.

Regarding ACTAGTAGTTGAGACGAGGGCAACCGATAGGTTG, the PBM binding z-score is 0.837.

In turn, TGTATGAGGTTATAAGATCAGGGAACGTTGCAAA showed a PBM binding z-score of 1.46.

For the sequence CCTAGTTGGGCAAGGTCACACACGCTATAGGTAC, the PBM binding z-score amounted to 3.87.

The sequence ACAGACAGGTGTGTGAAGGTAACTCAGCTGGACG came in with a PBM binding z-score of -0.134.

As for CAAACTTGGTCAAGAGGTCAAAGTCCGCTTCCCG, the PBM binding z-score worked out at 4.95.

Consider CAAACTAGGTCACTGGAAGGTCAAAGTCCGCATG, for which the PBM binding z-score came to 6.65.

As for GTACCAAGGCGAATAGGTCGTTGATGAGTAGGCG, the PBM binding z-score came out at 0.191.

In the case of TCTATTACTTGATTAGGGCAACCGAAACAGCGGA, the PBM binding z-score is 0.616.

As for TAGCCTAGGTTAGATCGGGCCAGTATACGCTATA, the PBM binding z-score is 0.127.

TCTAGTTGTTCACGGAGGTCACACACGACGGGTA yielded a PBM binding z-score of 3.7.

Sequence CGAACGAGAGCATGAGTTGATAGCAAATGCCGAT had a PBM binding z-score of 0.132.

As to TTACCAAGGTGAAAGGTCGTTGACGCACGCCTTG, the PBM binding z-score is 2.25.

Regarding GCTGCTAGGTCAACCGATGGTCAGCTAAAGCTCG, the PBM binding z-score came to 5.15.

ACTCGGAGGACAAAAGTCAGAGCTACGCCAGTGA showed a PBM binding z-score of 0.784.
